ChEMBL document CHEMBL3988442, “University of Dundee, Small-Polar-MMV Screening Library” (2021)

Each compound was assayed against AMP-activated protein kinase, AMPK (Homo sapiens) (UniProt P54646+O43741+P54619+Q9UGJ0+Q9Y478+Q13131+Q9UGI9) (assay: AMP-dependent Kinase enzyme assay. An in vitro enzyme assay that detects ADP turnover that is directly proportional to AMPK activity. This uses naive AMPK that is activated during the assay with MK-8722). Settings: 30 µM.
Assay type: functional
Design: scale not given: direction of the effect not stated beside the values
Work on `Cn1ccc(CN2CCC(COC3CCCC3)CC2)cc1=O` yielded a Percent Effect of -8.16%.
Work on `CCCC(NC(=O)c1cc(C)ccc1C)c1nnn[nH]1` (stereo not given) yielded a Percent Effect of -5.34%.
`NC(=O)C1CCCN(C(=O)c2cnc3c(cnn3C3CCCC3)c2)C1` (stereo not given) gave a Percent Effect of -8.15%.
`Cc1ccc(NC2CCN(C(=O)CN(C)C3CC3)CC2)nn1` was tested, and the Percent Effect was -0.261%.
For `CCCOCC(=O)NC1CCc2nc(C)cn2C1` (stereo not given), the Percent Effect was 8.68%.
`CNC(=O)c1cc2c(nc1NCC(C)C)CCN(S(=O)(=O)C1CC1)CC2` gave a Percent Effect of 5.7%.
`CC(C)n1cc(S(=O)(=O)N2CCCCC2)cn1` was tested, and the Percent Effect was -5.08%.
Work on `Cc1cccc(N2CCN(C(=O)CN3CCN(CCO)CC3)CC2)c1` yielded a Percent Effect of 2.85%.
Work on `CNc1cccc(C2CCCN(C(=O)c3ccncc3)C2)n1` (stereo not given) yielded a Percent Effect of 12.2%.
Compound `CCN(CC)C(=O)Cn1ccc2cc(NC(=O)C3CCCO3)ccc21` (stereo not given) has a Percent Effect of -13.9%.
`Cc1nccn1-c1cc(CNC(=O)C(C)(C)C)ccn1` was tested, and the Percent Effect was 4.7%.
Work on `CCOc1ccc(C(=O)NS(=O)(=O)c2cncc(Br)c2)cc1OC` yielded a Percent Effect of -8.62%.
With `CC(C)CNC(=O)CN1C=Nc2ccccc2S1(=O)=O` the Percent Effect was 0.627%.
With `CC(CNC(=O)N1CCSCC1)Cc1cccs1` (stereo not given) the Percent Effect was 0.113%.
With `NS(=O)(=O)CCNC(=O)c1nnn(-c2ccc(F)cc2)c1C1CC1` the Percent Effect was -3.7%.
Compound `O=C(NCCOCC(F)(F)F)c1ccc(-c2ccco2)[nH]c1=O` has a Percent Effect of 3.08%.
For `O=C(NCCO)Nc1cccc(Cl)c1SC(F)F`, the Percent Effect was 0.408%.
`Cc1nc(CN2CCCCC2Cn2cncn2)nc2ccccc12` (stereo not given) was tested, and the Percent Effect was -3.54%.
`N#CCSCCCN1CCCN(C(=O)c2ccccc2)CC1` was tested, and the Percent Effect was 0.11%.
With `COC(=O)CCN1CCCC1c1ccccc1Cl` (stereo not given) the Percent Effect was -1.16%.
With `Cc1cncc(C2CCCN(C(=O)c3scnc3C)C2)n1` (stereo not given) the Percent Effect was 3.8%.
`COCCc1noc(CN2CCN(CC(O)c3ccccc3)CC2)n1` (stereo not given) showed a Percent Effect of 4.46%.
For `O=C(NCc1ccc(F)cc1)N1CCC(C2OCCO2)CC1`, the Percent Effect was 6.23%.
`Cc1nn(C)c(C)c1C1CCCN1CC(=O)NC(C1CC1)C1CC1` (stereo not given) was tested, and the Percent Effect was -8.63%.
Work on `Cn1ccc(C(=O)NC2CCC23CCN(C(=O)c2ccncc2)CC3)c1` (stereo not given) yielded a Percent Effect of -2.76%.
In the case of `CN(CC(=O)N1CCN(c2ncccn2)CC1)c1ccc(Cl)cn1`, the Percent Effect is reported as -0.12%.
Compound `Cc1ncsc1CN1CC[C@H]2OCC[C@@]2(C(=O)NC(C)C)C1` has a Percent Effect of 6.03%.
`Cc1nc(C)n(CC2CCCN(CCCOc3ccccc3)C2)n1` (stereo not given) was tested, and the Percent Effect was 8.34%.
Work on `Cc1csc(CNC(=O)N(C)Cc2cnn(C)c2)n1` yielded a Percent Effect of -6.61%.
Work on `Cc1noc(-c2ccc(N3CCCC(C(=O)N4CCSCC4)C3)nc2)n1` (stereo not given) yielded a Percent Effect of 24%.
In the case of `CC(=O)NCCNC(=O)CN1CCN(Cc2nccn2C)C(C)C1` (stereo not given), the Percent Effect is reported as -3.67%.
In the case of `COc1ccc(CNC2CCN(CCc3ccncc3)CC2)cc1O`, the Percent Effect is reported as -9.03%.
Compound `O=C1[C@@H]2CCN(Cc3ccoc3)C[C@@H]2OCCN1Cc1cccnc1` has a Percent Effect of 6.25%.
Compound `Cc1nccn1-c1cc(CNC(=O)CCNC(=O)C2CCCC2)ccn1` has a Percent Effect of -10%.
For `Cc1nn(C)cc1CN1CCC(C2Nc3ccccc3S(=O)(=O)N2)CC1` (stereo not given), the Percent Effect was 11.9%.
For `O=C(N[C@@H]1CN(Cc2ccc3c(c2)OCO3)[C@@H]2CCCO[C@@H]21)C1CC1`, the Percent Effect was -0.94%.
`CC(C)c1nnc2n1CCN(Cc1csc(CC(=O)N(C)C)n1)C2` showed a Percent Effect of 10.8%.
For `COc1ccc(NC(=O)NCC(O)c2ccc(F)cc2F)c(OC)c1` (stereo not given), the Percent Effect was 1.85%.
Work on `Cc1ccc(Cl)cc1C(=O)N1CCC2(CC1)c1ccccc1[C@@H](N)[C@@H]2O` yielded a Percent Effect of -7.41%.
Work on `Cc1cc(C)n(CC2CCCN2C(=O)c2ccc3c(c2)nnn3C)n1` (stereo not given) yielded a Percent Effect of -3.73%.
